The text below walks through data of PubChem BioAssay.

The source made the active and inactive calls.

In one assay the target is Albumin (Bos taurus) (UniProt P02769). In words: compounds binding labelled BSA control protein – biochemical, small-molecule microarray, Alexa647 label, 635/667 nm fluorescence, artefact control for SMM control protein annotation, profiling panel (AID 1118).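 Further: score merges 667 nm emission intensity and signal-to-noise per printed compound spot.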 The following applies: BSA-A647 binding, fluorescence 635 nm, higher = more signal.
Assay [1] can be described thus: probe aXIP binding to arrayed compounds – biochemical, NeuroSMM set, 635/667 nm fluorescence, primary screen (AID 1119).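 Further: probe is the protein aXip251-270 applied at 1 µg/mL to compound-printed slides; binding of probe to printed compounds measured as 667 nm fluorescence plus signal to noise.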 The following applies: small-molecule microarray, higher = more signal, called active from +8 up or from −8 down.
Assay [2] can be described thus: probe aNOTCH3 binding on compound microarray – biochemical, small-molecule microarray, 635/667 nm fluorescence, primary screen (AID 1120).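 Further: probe is a biotin-tagged antibody raised against NOTCH3 rather than NOTCH3 protein; score merges spot fluorescence near 667 nm with spot signal to noise.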 The following applies: higher = more signal.
Assay [3] in a line: probe aNOTCH2 binding on compound microarray – biochemical, small-molecule microarray, 635/667 nm fluorescence, primary screen (AID 1121).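 Further: score merges feature fluorescence read at 667 nm with its signal to noise.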 The following applies: higher = more signal.
Assay [4] addresses Carbonic anhydrase 2 (Homo sapiens) (UniProt P00918). In words: compounds binding carbonic anhydrase 2 – biochemical, small-molecule microarray, Alexa647-labelled CAII, profiling panel (AID 1122). The following applies: CAII-A647 binding fluorescence, higher = more signal.
A short description of assay [5]: COS7 lysate on small-molecule microarray, probe aHis, 635 nm (AID 1123).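 Further: z-score combines 667nm fluorescence intensity with signal-to-noise per printed compound spot.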 The following applies: COS7 cell lysate, fluorescence, higher = more signal.
The nature of assay [6]: probe aLAP1 signal on lysate-treated microarray – cell lysate, small-molecule microarray, COS7 lysate, primary screen (AID 1124).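 Further: lysate comes from COS7 cells expressing LAP1 and is applied at 0.3 µg/mL; score merges spot fluorescence near 667 nm with signal-to-noise over triplicate slides.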 The following applies: probe aLAP1, fluorescence, higher = more signal.
The next assay concerns Sam68 (KHDRBS1). Put plainly: compounds binding KHDRBS1 protein – biochemical, small-molecule microarray, 635 nm fluorescence, primary screen (AID 1125).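 Further: score merges 667 nm channel intensity with signal to noise over triplicate slides.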 The following applies: higher = more signal.
Assay [7] relates to Chordin-like protein 2 (CHRDL2). In words: compounds binding chordin-like 2 – biochemical, small-molecule microarray, 635 nm fluorescence, primary screen (AID 1126).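 Further: printed compound slides probed with Chrdl2 protein at 4 µg/mL for 1 h at 4 C; score merges 667 nm emission intensity with signal to noise over three replicate slides.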 The following applies: fluorescence 635 nm, higher = more signal.
The target of assay [8] is Concanavalin-A (Canavalia ensiformis) (UniProt P02866). Put plainly: compounds binding concanavalin A lectin – biochemical, small-molecule microarray, Alexa647 label, 635 nm, artefact control for SMM control protein annotation, primary screen (AID 1127).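 Further: z combines 667 nm emission intensity with signal-to-noise across three replicate slides.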 The following applies: ConA-A647 binding fluorescence, higher = more signal.
Concanavalin-A (Canavalia ensiformis), sequence (P02866 whole entry, looked up): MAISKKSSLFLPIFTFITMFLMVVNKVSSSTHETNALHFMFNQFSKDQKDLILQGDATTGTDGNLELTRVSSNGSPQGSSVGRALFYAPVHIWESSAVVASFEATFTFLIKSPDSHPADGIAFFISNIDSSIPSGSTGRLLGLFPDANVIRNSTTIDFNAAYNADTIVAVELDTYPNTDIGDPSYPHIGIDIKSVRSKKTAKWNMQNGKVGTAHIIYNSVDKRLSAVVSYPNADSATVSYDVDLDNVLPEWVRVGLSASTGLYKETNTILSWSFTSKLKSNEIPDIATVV

Albumin (Bos taurus), sequence (P02769 whole entry, looked up): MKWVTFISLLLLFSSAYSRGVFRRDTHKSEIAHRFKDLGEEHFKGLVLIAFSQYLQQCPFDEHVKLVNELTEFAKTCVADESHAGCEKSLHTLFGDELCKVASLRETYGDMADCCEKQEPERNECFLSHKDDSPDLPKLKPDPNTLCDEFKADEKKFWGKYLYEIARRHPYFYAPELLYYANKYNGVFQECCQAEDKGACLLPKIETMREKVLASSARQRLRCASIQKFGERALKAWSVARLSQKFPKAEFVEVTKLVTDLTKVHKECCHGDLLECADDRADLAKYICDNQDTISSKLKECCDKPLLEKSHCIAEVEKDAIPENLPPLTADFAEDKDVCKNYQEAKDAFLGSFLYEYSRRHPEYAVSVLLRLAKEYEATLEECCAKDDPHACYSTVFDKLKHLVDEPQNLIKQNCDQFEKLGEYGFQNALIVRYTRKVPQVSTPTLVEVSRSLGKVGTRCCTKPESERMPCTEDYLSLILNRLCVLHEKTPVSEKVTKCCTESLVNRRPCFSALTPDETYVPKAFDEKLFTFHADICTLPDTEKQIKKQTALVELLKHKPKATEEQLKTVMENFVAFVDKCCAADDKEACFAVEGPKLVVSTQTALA

`COc1ccc(C(O)C2C=CC3C(=O)NC(=O)C3N2Nc2ccccn2)c2ccccc12` (stereo not given): the composite z-score is 0.304 in the assay with Albumin (Bos taurus); -0.0431 in assay [2]; -0.101 in assay [3]; 0.879 in assay [4]; 0.452 in [5]; -0.14 in assay [6]. For the same molecule, the composite z-score in the assay on Sam68 (KHDRBS1) is -0.328; in [7] it was 0.485; in [8], 0.495. For the same molecule, the composite Z-score in [1] was 0.224 (inactive).
Turning to `CCCCC=C[C@@H](NC(=O)Oc1cccc(C(F)(F)F)c1)c1ccccc1`, the composite z-score in the assay with Albumin (Bos taurus) is 1.02; in [2], 0.888; in [3], 0.39; in assay [4], 0.755; in assay [5] it was 0.183; in [6], -0.403. Further, the composite z-score is 1.27 in the assay on Sam68 (KHDRBS1), -0.0519 in assay [7] and 1.13 in assay [8]. In addition, in [1], the composite Z-score is 0.505 (inactive).
In the case of `O=C(NCc1ccc(F)cc1)[C@H]1C[C@H]2C(=O)N[C@@H](Cc3ccccc3)C(=O)N2[C@H]1c1ccc(O)cc1`, the composite z-score in the assay with Albumin (Bos taurus) was -1.22; in assay [2] it was -0.323; in assay [3] it was -0.159; in [4], 0.606; in assay [5] it was 1.56; in [6], -0.516. Also, the composite z-score with Sam68 (KHDRBS1) was -0.109; in assay [7], 0.371; in assay [8] it was 0.368. Moreover, the composite Z-score in assay [1] was 0.239 (inactive).
Regarding `COc1ccc(C(O)C2C=CC3C(=O)N(c4ccccc4)C(=O)C3N2Nc2ccc(C(C)C)cc2)cc1OCc1ccccc1` (stereo not given), the composite z-score is 0.895 with Albumin (Bos taurus); 0.307 in assay [2]; 0.194 in assay [3]; 0.576 in [4]; 1.78 in assay [5]; 0.902 in assay [6]. For the same molecule, the composite z-score was 1.33 in the assay on Sam68 (KHDRBS1), -0.443 in [7] and 1.12 in assay [8]. In [1], the composite Z-score was 0.868 (inactive).
In the case of `COC(=O)C(CC#Cc1ccc2c(c1)[C@]1(C(=O)N2)[C@H](c2ccc(O)cc2)N2[C@H](c3ccccc3)[C@H](c3ccccc3)OC(=O)[C@H]2[C@@H]1C(=O)Nc1nc2ccccc2s1)C(=O)OC`, the composite z-score with Albumin (Bos taurus) was 0.847; in assay [2] it was 0.138; in [3], -0.0454; in assay [4], 0.556; in assay [5], 2.21; in assay [6], 0.445. Further, the figures for the composite z-score (in the assay on Sam68 (KHDRBS1); in [7]; in [8]) were 1.31, 0.806 and 1.12, respectively. In addition, the composite Z-score in assay [1] is -0.516 (inactive).
Turning to `COCCOC(=O)N1C(=O)[C@@]2(c3ccccc31)[C@H](c1ccc(O)cc1)N1[C@H](c3ccccc3)[C@H](c3ccccc3)OC(=O)[C@H]1[C@@H]2C(=O)NC[C@H](O)c1ccccc1`, the composite z-score with Albumin (Bos taurus) is 0.827; in assay [2] it was 0.0888; in assay [3] it was -0.0513; in [4], 0.756; in assay [5], 1.79; in [6], 0.506. The composite z-score with Sam68 (KHDRBS1) was 1.07; in [7], -1.04; in assay [8] it was 0.291. In assay [1], the composite Z-score was 0.442 (inactive).
As to `O=C1C2C=CC(C(O)c3c(F)cccc3Cl)N(Nc3ccccc3)C2C(=O)N1c1ccccc1` (stereo not given), the composite z-score with Albumin (Bos taurus) was 0.876; in assay [2], 0.418; in [3] it was 0.014; in assay [4] it was 0.382; in assay [5] it was 2.81; in assay [6], 0.045. Moreover, the figures for the composite z-score (in the assay on Sam68 (KHDRBS1); in assay [7]; in [8]) were 1.31, -0.3 and 1.14, respectively. In addition, in [1], the composite Z-score was 0.229 (inactive).
For the molecule `CC(C)N1C(=O)[C@@]2(Cc3ccccc31)c1ccccc1C(=O)N(C1CCCCC1)[C@H]2c1ccc(CO)cc1`, the composite z-score with Albumin (Bos taurus) was -0.352; in assay [2] it was 0.0196; in assay [3] it was -0.174; in assay [4], 0.156; in assay [5], 1.59; in assay [6], 0.779. In addition, the composite z-score in the assay on Sam68 (KHDRBS1) amounted to 0.819; in assay [7], 0.78; in assay [8] it was 0.842. Besides, the composite Z-score in assay [1] is -0.0662 (inactive).
With `O=C1OCCC/C=C\[C@H]2OC34C=CCN(c5ccc6ccccc6c5)C(=O)[C@H]3N(CCCCCCO)C(=O)[C@@H]4C12` (stereo not given in full), the composite z-score with Albumin (Bos taurus) was 0.0499; in [2], -0.256; in assay [3], -0.163; in assay [4] it was 0.946; in assay [5], -0.0749; in [6], 0.978. For the same molecule, the composite z-score with Sam68 (KHDRBS1) is -0.468; in assay [7] it was -1.65; in assay [8], -0.83. For the same molecule, the composite Z-score in [1] is 0.611 (inactive).
As for `COc1cc2c(cc1O)C=[N+](Cc1cccc(OC(F)(F)F)c1)CC2`, the composite z-score with Albumin (Bos taurus) is 0.828; in [2], -0.0879; in assay [3] it was -0.172; in assay [4], 0.61; in assay [5], -0.784; in assay [6], 0.173. For the same molecule, the values for the composite z-score (with Sam68 (KHDRBS1); in assay [7]; in assay [8]) were -0.933, 0.156 and -0.27, respectively. Also, the composite Z-score in assay [1] is 0.0714 (inactive).
Turning to `COC(=O)[C@@]1(Cc2ccc(OC)cc2)[C@H]2c3cc(C(=O)N4CCCC4)n(Cc4ccccc4)c3C[C@H]2CN1C(=O)c1ccccc1`, the composite z-score with Albumin (Bos taurus) stood at 1.05; in [2], 1.75; in assay [3], 1.06; in assay [4], 0.791; in assay [5], 3.09; in [6], 0.399. In addition, the composite z-score in the assay with Sam68 (KHDRBS1) was 0.846; in assay [7], -0.401; in assay [8], 1.08. Further, in assay [1], the composite Z-score was 0.401 (inactive).
Turning to `OC([C@@H]1CC(c2ccccc2)=NO1)[C@H]1CC(c2ccccc2)=NO1` (stereo not given in full), the composite z-score with Albumin (Bos taurus) was 0.558; in assay [2], -0.0465; in assay [3] it was -0.0859; in assay [4] it was -0.11; in assay [5], -0.262; in [6] it was -0.105. Also, the figures for the composite z-score (in the assay on Sam68 (KHDRBS1); in assay [7]; in assay [8]) were -0.285, 0.191 and -0.363, respectively. Further, the composite Z-score in assay [1] was -0.227 (inactive).
Turning to `O=C1NC(=O)C2C1C=CC(C(O)Cc1ccccc1)N2Nc1ccc(Cl)cc1Cl` (stereo not given), the composite z-score with Albumin (Bos taurus) was 0.809; in [2] it was 0.198; in assay [3] it was -0.11; in assay [4] it was 0.803; in [5], 2.07; in assay [6] it was -0.226. Moreover, the composite z-score in the assay with Sam68 (KHDRBS1) is -1.18; in [7] it was -1.15; in [8], -0.652. Besides, the composite Z-score in assay [1] is -0.082 (inactive).
Turning to `O=C1[C@H]2C=C(Br)[C@H](C[C@@H]2c2ccccc2)[C@@]12CO2`, the composite z-score with Albumin (Bos taurus) is -0.6; in assay [2] it was 0.11; in assay [3] it was -0.0817; in assay [4], 0.183; in assay [5] it was -0.0697; in assay [6], -0.187. Further, the composite z-score in the assay with Sam68 (KHDRBS1) was 0.383; in assay [7] it was 0.945; in assay [8], -0.0479. In addition, in [1], the composite Z-score was 1.22 (inactive).
Regarding `C=CC[C@@]1(C(=O)NCc2ccccc2)N=C(c2ccc(OCCCO)cc2)O[C@@H]1c1ccccc1N=[N+]=[N-]`, the composite z-score was 0.98 with Albumin (Bos taurus); 0.355 in [2]; 0.0186 in [3]; 0.712 in [4]; 3.18 in assay [5]; 0.736 in assay [6]. The composite z-score was 1.3 with Sam68 (KHDRBS1), -0.623 in assay [7] and 0.906 in [8]. For the same molecule, the composite Z-score in [1] was -0.108 (inactive).
`C=CCOC(=O)[C@H]1[C@@H]2C(=O)O[C@@H](c3ccccc3)[C@@H](c3ccccc3)N2[C@@H](c2ccc(OCCOC(=O)[C@@H]3C[C@@H]4C(=O)N[C@@H](CCCCN(C)C)C(=O)N4[C@@H]3c3ccc(O)cc3)cc2)[C@]12C(=O)Nc1ccc(I)cc12`: the composite z-score was -0.342 in the assay with Albumin (Bos taurus); -0.0111 in assay [2]; -0.18 in [3]; 0.574 in assay [4]; 1.66 in assay [5]; 0.278 in [6]. Further, the composite z-score with Sam68 (KHDRBS1) amounted to 1.3; in [7], 1.24; in assay [8], 1.15. In [1], the composite Z-score was 0.711 (inactive).
